Measurements taken from PubChem BioAssay (NCATS).
Results filed as inconclusive are left out. Active and inactive are the calls of the source. Unless noted, calls follow the shape of the dose curve; as a rule, active = well fitted curve in the direction sought with a large enough effect; inconclusive = small, poorly fitted or top-dose-only effect, or another doubt; inactive = no such curve, though single readings can be large; an effect the other way counts as inactive or inconclusive.

Columns and labels:
[1] = Primary qHTS for small molecule stabilizers of the endoplasmic reticulum resident proteome: Secreted ER Calcium Modulated Protein (SERCaMP) assay (AID 1508630); also: % is scaled to controls: 0 for no effect and ±100 for the full control effect
Method in brief: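 The SH-SY5Y reporter protocol was run at 3 concentrations up to 38.3 uM (primary) or 11 concentrations (follow-up): 16 h compound, 100 nM thapsigargin for 4 h, then extracellular luciferase luminescence.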

[2] = tested on: HIV-1 nucleocapsid protein NCp7 (binding to TG oligonucleotide); experiment: HIV Nucleocapsid (AID 346; call rule not given here;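 also: potency is read from the fitted curve at half-maximal effect; potency is for inhibitors that block NC binding and lower polarization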); details: HIV-1 NC / fluorescein-TGTGTGTG probe, fluorescence polarization
Method in brief: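 HIV-1 NC (100 nM) binding to fluorescein-labelled ssDNA TG4xF (10 nM) in Hepes pH 7.5, 250mM NaCl, 1uM ZnCl2, TCEP and 2-mercaptoethanol; compounds pin-transferred, 1 hr room temperature, fluorescence polarization read on CCD imager.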

[3] = target: Lysosomal acid glucosylceramidase (Homo sapiens) (UniProt P04062); experiment: Glucocerebrosidase-p2 (AID 348; in the data active = potency below about 10 µM; also: potency is read from the fitted curve at half-maximal effect); details: purified GBA, blue fluorogenic substrate, 40 min
Method in brief: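 Normal human glucocerebrosidase (0.2 nM) with blue fluorogenic substrate (80 uM final) in citrate/phosphate pH 5.9 with 10mM sodium taurocholate, 0.01% tween-20; 40 min RT, NaOH/glycine stop; fluorescence Ex 365/Em 440; AC50 from a titration from 0.6 nM upwards.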

[4] = AP1 Signaling Pathway (AID 357; active = well fitted curve in either direction with a large enough effect, not every such curve was filed as active;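 also: ME-180 reporter cells stimulated with EGF at its EC50 level; % is scaled to controls: 0 for no effect and ±100 for the full control effect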)
Method in brief: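 Modulation of EGF-driven AP-1 transcription was assessed with a beta-lactamase reporter in ME-180 cells. Compound and EC50 EGF were co-incubated 5 hours at 37 °C before 2.5-hour CCF4 loading at room temperature and dual-emission reading.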

[5] = target: Cytochrome P450 1A2 (Homo sapiens) (UniProt P05177); experiment: p450-cyp1a2 (AID 410; calls by dose curve; also: potency is read from the fitted curve at half-maximal effect;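 as to activity change, negative = inhibition: -100% = full effect of reference inhibitor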)
Method in brief: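 Luminescent demethylation readout: Luciferin-ME (100uM, equal to Km) turned over by 20nM CYP1A2 for 60 min at room temperature after NADPH regeneration addition, following 10 min compound preincubation. Normalization used 57 uM furafylline as full inhibition.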

[6] = NFAT Signaling Pathway (AID 444; active = well fitted curve in either direction with a large enough effect, not every such curve was filed as active;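 also: carbachol stimulus at about its EC50 of 1 µM final; % is scaled to controls: 0 for no effect and ±100 for the full control effect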); details: Jurkat NFAT-bla M1, carbachol, beta-lactamase ratio, 5 h; at 7.69 µM (top of the series)
Method in brief: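 Jurkat cells carrying an NFAT-driven β-lactamase reporter and co-transfected muscarinic M1 receptor were treated with compound plus carbachol (1 uM final, an EC50 level) for 5 h at 37 °C. CCF4 loading followed for 1 h at RT; 460/530 nm ratio gave %activity.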

[7] = Stat Signaling Pathway (AID 446; active = well fitted curve in either direction with a large enough effect, not every such curve was filed as active;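 also: ME-180 cervical cancer cells given 40 pM IL-6 alongside compound; SIE-controlled beta-lactamase reporter measured as 460/530 nm FRET emission ratio; % is scaled to controls: 0 for no effect and ±100 for the full control effect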)
Method in brief: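 FRET read-out (405 nm excitation, 460/530 nm emission) of a beta-lactamase reporter under a STAT-inducible element in ME-180 cervical carcinoma cells. Cells with compound receive 40 pM IL-6 for 5 h. Values are normalised to AC90 stimulation and AC90 JAK-inhibitor controls.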

[8] = target: Glucocorticoid receptor (Homo sapiens) (UniProt P04150); experiment: GR-EFC Redistribution (AID 451; calls by dose curve; also: potency is read from the fitted curve at half-maximal effect); details: CHO-K1 GR-EFC translocation, beta-gal luminescence, 2 h
Method in brief: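 CHO-K1 cells stably expressing nuclear-localized β-gal enzyme acceptor and GR fused C-terminally to the enzyme donor fragment; ligand-driven nuclear translocation restores β-gal by complementation. Compounds titrated up to 46 uM final, 2 h at 37 °C; luminescence read.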

[9] = target: Mitogen-activated protein kinase 10 (Mus musculus) (UniProt Q61831); experiment: JNK3 AlphaScreen Assay (AID 530; active = well fitted curve in either direction with a large enough effect, not every such curve was filed as active)
Method in brief: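 Phosphorylation of biotinylated GST-cJun(1-79) at Ser73 is measured by AlphaScreen proximity luminescence. Enzyme is JNK3 in HepG2 lysates activated with interleukin-1beta and tumor necrosis factor alpha; ATP is 10 uM final.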

[10] = target: 3',5'-cyclic-AMP phosphodiesterase 4B (Homo sapiens) (UniProt Q07343); experiment: qHTS Assay for Inhibitors of PDE-IV (AID 607; active = well fitted activation curve with a large enough effect in the main read-out, with a control signal flat, not every such curve was filed as active; also: % of control where 0% means no effect)
Method in brief: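 Cell-based read-out of cAMP via a modified cyclic nucleotide-gated channel and membrane potential dye (535/590 nm) in HEK293 cells expressing PDE4 endogenously. Compounds tested up to 22.9 uM final; 100 uM RO 20-1724 reference.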

[11] = target: Cytochrome P450 3A4 (Homo sapiens) (UniProt P08684); experiment: qHTS Assay for Inhibitors and Substrates of Cytochrome P450 3A4 (AID 884); also: nearly all actives have a fitted effect of over 50% in size; also: potency is read from the fitted curve at half-maximal effect
Method in brief: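 Luminescent readout of luciferin produced by CYP3A4 (20 nM) dealkylation of Luciferin-PPXE, 25 uM (its KM). NADPH-driven reaction ran 60 min at RT after 10 min compound preincubation; data scaled to 57 uM ketoconazole as 100% inhibition.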

[12] = target: Cytochrome P450 3A4 (Homo sapiens) (UniProt P08684); experiment: qHTS Assay for Activators of Cytochrome P450 3A4 (AID 885); also: nearly all actives have a fitted effect of over 65% in size; also: potency is read from the fitted curve at half-maximal effect
Method in brief: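 Luminescent readout of luciferin formed from 25 uM Luciferin-PPXE (KM level) by 20 nM CYP3A4 in 200 mM KPO4, with 60 min NADPH-driven reaction at room temperature after 10 min compound exposure. Ketoconazole (57 uM) defined 100% inhibition.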

[13] = target: Cytochrome P450 2D6 (Homo sapiens) (UniProt P10635); experiment: qHTS Assay for Inhibitors and Substrates of Cytochrome P450 2D6 (AID 891); also: potency is read from the fitted curve at half-maximal effect; nearly all actives have a fitted effect of over 60% in size
Method in brief: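 Luminescent read-out of luciferin formed by 5 nM human CYP2D6 demethylating 30 uM Luciferin-ME EGE (Km level) over 60 min at room temperature after NADPH regeneration addition. Data normalized to full inhibition by 1.43 uM quinidine.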

[14] = qHTS Assay for Lipid Storage Modulators (AID 1519; calls by dose curve); details: Drosophila S3 cells, BODIPY lipid droplet/cell ratio, laser cytometry, cells loaded with oleic acid; for activity change, negative = inhibition: at 57.5 µM (top of the series)
Method in brief: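 Cells seeded at 5,000 per well were treated with compounds over a concentration series and loaded with oleic acid (400 uM, as added). Lipid droplet fluorescence (488 nm excitation, 500-530 nm channel) was read by laser-scanning cytometry and normalized to 20 uM Triacsin C.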

[15] = target: Cytochrome P450 2C9 (Homo sapiens) (UniProt P11712); experiment: qHTS Assay for Inhibitors and Substrates of Cytochrome P450 2C9 (AID 883); also: potency is read from the fitted curve at half-maximal effect; nearly all actives have a fitted effect of over 60% in size
Method in brief: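 A luminogenic readout tracked human CYP2C9 (10nM) converting deoxyluciferin (100uM, at KM) in 25mM KPO4 during 60 min at 37C with regenerated NADPH. Values normalized to 57uM sulphaphenazole as complete inhibition.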

[16] = target: Endonuclease 4 (Escherichia coli (strain K12)) (UniProt P0A6C1); experiment: Counterscreen for APE1 Inhibitors: qHTS Validation Assay for Inhibitors of Endonuclease IV (AID 1708); also: % is scaled to controls: 0 for no effect and ±100 for the full control effect
Method in brief: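 Enzyme (2 nM) + compound, 15 min RT; add 50 nM TAMRA/BHQ-2 THF-site dsDNA; kinetic read ex525/em598, 3 reads/60 s; activity = read 3 − read 1. Buffer Tris pH 7.5, 50 mM NaCl, 2 mM MgCl2, DTT, Tween-20.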

[17] = target: ATP-dependent DNA helicase Q1 (Homo sapiens) (UniProt P46063); experiment: qHTS Validation Assay for Inhibitors of RecQ-Like Dna Helicase 1 (RECQ1) (AID 2353);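 also: plate controls were DMSO vehicle for no effect and enzyme-free control for full effect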
Method in brief: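 RECQ1T1 50 nM; forked duplex (20 bp + 30-nt ss tails) 200 nM, ATP 2 mM final; pH 8.0, 2 mM MgCl2, 2.5 ug/ml poly(dI-dC); 15 min compound preincubation; discontinuous kinetic read over 2 h at RT.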

[18] = Validation screen for small molecules that induce DNA re-replication in MCF 10A normal breast cells (AID 463097); also: 0% is about no effect; nearly all actives have a fitted effect of over 60% in size
Method in brief: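 Readout: Hoechst nuclear fluorescence intensity, 405 ex / 500-530 em, by scanning plate imager; re-replication scored as increase in nuclei with elevated DNA content. Cells exposed to compound 48 hr, 37 C, 5% CO2 beforehand.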

[19] = target: M-phase phosphoprotein 8 (Homo sapiens) (UniProt Q99549); experiment: qHTS Validation Assay for Inhibitors for MPP8 Chromodomain Interactions with Methylated Histone Tails (AID 488949);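 also: AlphaScreen signal from MPP8 chromodomain bound to biotinylated H3K9me3 peptide; top concentration of the series differs between compounds; % is scaled to controls: 0 for no effect and ±100 for the full control effect; nearly all actives have a fitted effect of over 55% in size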
Method in brief: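 MPP8 (50 nM) was preincubated with biotinylated H3(1-18)K9me3 peptide (50 nM) in PBS pH 7.4, 0.01% Tween-20 for 30 min at room temperature, then with compounds for 30 min; binding was detected by AlphaScreen.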

[20] = target: Thyrotropin-releasing hormone receptor (Homo sapiens) (UniProt P34981); experiment: qHTS for Small Molecule Agonists and Allosteric Enhancers of Human TRH Receptor: Validation Screen for Agonists (AID 493127;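 active = calcium activation more than 3 SD above the typical response in the agonist read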;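 also: intracellular calcium rise by fluo-8 fluorescence before TRH EC20 addition; 0% is about no effect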); details: TRH receptor agonist cell assay; at 2 µM; stronger effect = higher value
Method in brief: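 Compound-evoked intracellular calcium release in fluo-8-loaded TRHR cells, read kinetically on FDSS (Ex 480/Em 530, 1 s/cycle) after 23 nL pintool transfer. Agonist phase preceded 10 nM TRH EC20 addition.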

[21] = target: Galactokinase (Homo sapiens) (UniProt P51570); experiment: qHTS Validation Assay for Inhibitors of Human Galactokinase (GALK) (AID 493189); also: 0% is about no effect
Method in brief: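 GALK (5 nM) with 35 uM ATP and 100 uM galactose in HEPES pH8.0, MgCl2, NaCl, DTT, BSA; 1 h at room temperature. Residual ATP read by Kinase-Glo Plus luminescence after 10 min.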

[22] = Validation screen for small molecules that induce DNA re-replication in SW480 colon adenocarcinoma cells (AID 504364); also: 0% is about no effect
Method in brief: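 Image-based DNA content read-out: Hoechst stain 40 min, total nuclear fluorescence intensity (ex 405 nm, em 500-530 nm) after 48 h compound exposure of 250 SW480 cells/well at 37 C, 5% CO2, versus DMSO vehicle.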

[23] = target: DNA dC->dU-editing enzyme APOBEC-3G (Homo sapiens) (UniProt Q9HC16); experiment: qHTS for inhibitors of Vif-A3G interactions: Validation (AID 588379); also: 0% is about no effect
Method in brief: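 Yellow fluorescence (Ex 488, Em 500-530) of Vif-coexpressing HeLa A3G-eYFP cells, scanned by Acumen cytometer, reports blocked A3G degradation. Cells plated at 700/well overnight at 37 deg C before compound addition, then a further overnight compound incubation at 37 deg C.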

[24] = target: Voltage-gated inwardly rectifying potassium channel KCNH2 (Homo sapiens) (UniProt Q12809); experiment: qHTS Assay for Small Molecule Inhibitors of the Human hERG Channel Activity (AID 588834);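 also: top concentration of the series differs between compounds; % is scaled to controls: 0 for no effect and ±100 for the full control effect; lower thallium flux fluorescence means stronger hERG block; nearly all actives have a fitted effect of over 50% in size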
Method in brief: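 In hERG-transduced U2OS cells, dye-loaded for 1 hr at room temperature in dark, test compounds incubated 10 min at 37 °C before thallium stimulation. AC50 values derived by Hill modelling of concentration-response.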

[25] = measured here: cell count channel max response
[26] = measured here: lipid channel max response

Lysosomal acid glucosylceramidase (Homo sapiens), sequence (P04062 whole entry, looked up): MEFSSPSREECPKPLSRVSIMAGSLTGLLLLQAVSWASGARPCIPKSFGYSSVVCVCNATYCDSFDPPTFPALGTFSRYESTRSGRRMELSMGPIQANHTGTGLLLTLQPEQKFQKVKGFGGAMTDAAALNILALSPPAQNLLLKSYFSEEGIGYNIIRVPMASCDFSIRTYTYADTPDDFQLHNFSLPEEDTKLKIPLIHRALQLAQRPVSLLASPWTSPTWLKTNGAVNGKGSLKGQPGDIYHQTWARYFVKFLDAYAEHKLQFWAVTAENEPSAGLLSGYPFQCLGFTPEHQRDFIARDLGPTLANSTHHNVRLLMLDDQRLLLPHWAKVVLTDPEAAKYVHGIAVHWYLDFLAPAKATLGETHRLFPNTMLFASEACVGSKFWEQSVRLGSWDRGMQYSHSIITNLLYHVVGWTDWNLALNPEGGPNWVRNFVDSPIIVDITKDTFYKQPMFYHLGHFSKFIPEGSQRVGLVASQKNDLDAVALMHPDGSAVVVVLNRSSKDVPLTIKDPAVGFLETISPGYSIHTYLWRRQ
Cytochrome P450 1A2 (Homo sapiens), sequence (P05177 whole entry, looked up): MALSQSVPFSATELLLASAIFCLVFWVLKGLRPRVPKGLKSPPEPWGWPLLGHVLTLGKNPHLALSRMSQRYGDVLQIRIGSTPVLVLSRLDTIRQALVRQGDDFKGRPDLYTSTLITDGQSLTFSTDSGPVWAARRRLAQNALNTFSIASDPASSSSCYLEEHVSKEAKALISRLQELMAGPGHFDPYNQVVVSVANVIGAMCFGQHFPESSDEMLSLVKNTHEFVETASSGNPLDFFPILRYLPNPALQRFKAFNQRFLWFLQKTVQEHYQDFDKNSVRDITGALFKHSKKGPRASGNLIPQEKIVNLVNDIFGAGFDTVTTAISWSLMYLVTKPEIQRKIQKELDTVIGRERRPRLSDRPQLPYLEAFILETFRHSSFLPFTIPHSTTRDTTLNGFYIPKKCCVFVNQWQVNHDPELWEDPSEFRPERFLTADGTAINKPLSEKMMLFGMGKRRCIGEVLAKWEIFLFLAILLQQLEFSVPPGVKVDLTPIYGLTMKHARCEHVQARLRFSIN
3',5'-cyclic-AMP phosphodiesterase 4B (Homo sapiens), sequence (Q07343 whole entry, looked up): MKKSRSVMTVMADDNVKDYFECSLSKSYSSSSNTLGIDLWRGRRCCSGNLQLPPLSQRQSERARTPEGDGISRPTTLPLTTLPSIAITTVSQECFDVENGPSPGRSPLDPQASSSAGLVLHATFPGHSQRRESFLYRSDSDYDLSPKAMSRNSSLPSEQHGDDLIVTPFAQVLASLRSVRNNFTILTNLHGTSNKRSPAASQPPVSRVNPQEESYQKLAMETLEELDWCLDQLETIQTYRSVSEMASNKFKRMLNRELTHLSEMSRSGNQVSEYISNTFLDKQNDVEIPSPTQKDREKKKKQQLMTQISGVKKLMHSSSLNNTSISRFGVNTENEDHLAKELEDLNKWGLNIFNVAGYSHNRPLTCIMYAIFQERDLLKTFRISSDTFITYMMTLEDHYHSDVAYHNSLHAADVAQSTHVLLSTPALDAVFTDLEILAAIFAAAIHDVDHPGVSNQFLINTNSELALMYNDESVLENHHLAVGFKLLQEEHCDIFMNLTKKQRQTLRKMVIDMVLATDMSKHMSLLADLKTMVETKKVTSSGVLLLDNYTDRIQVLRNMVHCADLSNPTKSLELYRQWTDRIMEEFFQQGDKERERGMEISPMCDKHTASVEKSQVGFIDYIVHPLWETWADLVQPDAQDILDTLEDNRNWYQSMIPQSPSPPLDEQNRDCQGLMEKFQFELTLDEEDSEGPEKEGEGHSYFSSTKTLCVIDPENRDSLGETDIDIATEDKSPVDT
Glucocorticoid receptor (Homo sapiens), sequence (P04150 whole entry, looked up, the tested form may be a part): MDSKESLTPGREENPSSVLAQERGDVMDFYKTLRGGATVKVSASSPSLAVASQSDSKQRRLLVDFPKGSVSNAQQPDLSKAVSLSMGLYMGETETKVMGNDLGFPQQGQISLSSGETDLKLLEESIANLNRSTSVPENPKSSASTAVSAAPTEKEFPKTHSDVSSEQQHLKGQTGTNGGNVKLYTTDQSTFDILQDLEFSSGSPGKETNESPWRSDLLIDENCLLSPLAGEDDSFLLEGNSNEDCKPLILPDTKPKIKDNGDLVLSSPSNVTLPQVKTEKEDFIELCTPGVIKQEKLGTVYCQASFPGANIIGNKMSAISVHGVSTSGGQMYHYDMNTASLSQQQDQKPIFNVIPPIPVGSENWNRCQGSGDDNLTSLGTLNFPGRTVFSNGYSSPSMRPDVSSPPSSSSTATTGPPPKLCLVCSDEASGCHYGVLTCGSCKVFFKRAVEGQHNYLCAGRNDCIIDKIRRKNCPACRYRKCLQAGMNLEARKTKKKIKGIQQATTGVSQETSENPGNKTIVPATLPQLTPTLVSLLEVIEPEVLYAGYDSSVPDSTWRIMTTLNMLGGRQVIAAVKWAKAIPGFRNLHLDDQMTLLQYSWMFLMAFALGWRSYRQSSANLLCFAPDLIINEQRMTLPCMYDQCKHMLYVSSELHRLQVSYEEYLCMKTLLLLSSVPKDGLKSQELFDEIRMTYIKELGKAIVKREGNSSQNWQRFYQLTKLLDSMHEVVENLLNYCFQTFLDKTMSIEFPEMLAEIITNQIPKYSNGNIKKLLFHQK
Cytochrome P450 3A4 (Homo sapiens), sequence (P08684 whole entry, looked up): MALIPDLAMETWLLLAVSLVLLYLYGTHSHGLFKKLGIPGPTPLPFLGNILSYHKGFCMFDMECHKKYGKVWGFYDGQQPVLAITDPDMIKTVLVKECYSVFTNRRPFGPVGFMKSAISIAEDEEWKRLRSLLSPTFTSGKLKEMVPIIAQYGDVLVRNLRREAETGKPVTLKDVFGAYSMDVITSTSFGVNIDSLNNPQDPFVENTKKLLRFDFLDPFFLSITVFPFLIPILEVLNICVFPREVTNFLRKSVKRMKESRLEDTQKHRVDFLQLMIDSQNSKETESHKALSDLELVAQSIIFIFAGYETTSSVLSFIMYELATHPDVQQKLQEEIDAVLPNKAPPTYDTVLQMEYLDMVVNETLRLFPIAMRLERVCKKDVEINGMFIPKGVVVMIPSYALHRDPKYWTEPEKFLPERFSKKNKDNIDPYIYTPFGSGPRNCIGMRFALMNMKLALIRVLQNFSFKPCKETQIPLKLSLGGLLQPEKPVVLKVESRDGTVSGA
Cytochrome P450 2D6 (Homo sapiens), sequence (P10635 whole entry, looked up): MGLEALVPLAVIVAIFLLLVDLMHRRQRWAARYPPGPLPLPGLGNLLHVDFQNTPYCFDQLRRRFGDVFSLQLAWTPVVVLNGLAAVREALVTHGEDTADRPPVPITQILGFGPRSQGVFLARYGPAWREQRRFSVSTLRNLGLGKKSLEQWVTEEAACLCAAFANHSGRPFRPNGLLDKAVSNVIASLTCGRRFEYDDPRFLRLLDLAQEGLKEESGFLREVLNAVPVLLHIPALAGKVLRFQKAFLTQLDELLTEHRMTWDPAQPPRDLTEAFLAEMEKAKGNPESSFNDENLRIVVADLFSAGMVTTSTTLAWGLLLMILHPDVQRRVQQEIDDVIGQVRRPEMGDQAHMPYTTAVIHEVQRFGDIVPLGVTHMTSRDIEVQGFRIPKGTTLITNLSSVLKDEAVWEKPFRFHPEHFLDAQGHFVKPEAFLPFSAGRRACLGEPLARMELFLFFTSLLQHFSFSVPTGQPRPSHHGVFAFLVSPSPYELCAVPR
Voltage-gated inwardly rectifying potassium channel KCNH2 (Homo sapiens), sequence (Q12809 whole entry, looked up): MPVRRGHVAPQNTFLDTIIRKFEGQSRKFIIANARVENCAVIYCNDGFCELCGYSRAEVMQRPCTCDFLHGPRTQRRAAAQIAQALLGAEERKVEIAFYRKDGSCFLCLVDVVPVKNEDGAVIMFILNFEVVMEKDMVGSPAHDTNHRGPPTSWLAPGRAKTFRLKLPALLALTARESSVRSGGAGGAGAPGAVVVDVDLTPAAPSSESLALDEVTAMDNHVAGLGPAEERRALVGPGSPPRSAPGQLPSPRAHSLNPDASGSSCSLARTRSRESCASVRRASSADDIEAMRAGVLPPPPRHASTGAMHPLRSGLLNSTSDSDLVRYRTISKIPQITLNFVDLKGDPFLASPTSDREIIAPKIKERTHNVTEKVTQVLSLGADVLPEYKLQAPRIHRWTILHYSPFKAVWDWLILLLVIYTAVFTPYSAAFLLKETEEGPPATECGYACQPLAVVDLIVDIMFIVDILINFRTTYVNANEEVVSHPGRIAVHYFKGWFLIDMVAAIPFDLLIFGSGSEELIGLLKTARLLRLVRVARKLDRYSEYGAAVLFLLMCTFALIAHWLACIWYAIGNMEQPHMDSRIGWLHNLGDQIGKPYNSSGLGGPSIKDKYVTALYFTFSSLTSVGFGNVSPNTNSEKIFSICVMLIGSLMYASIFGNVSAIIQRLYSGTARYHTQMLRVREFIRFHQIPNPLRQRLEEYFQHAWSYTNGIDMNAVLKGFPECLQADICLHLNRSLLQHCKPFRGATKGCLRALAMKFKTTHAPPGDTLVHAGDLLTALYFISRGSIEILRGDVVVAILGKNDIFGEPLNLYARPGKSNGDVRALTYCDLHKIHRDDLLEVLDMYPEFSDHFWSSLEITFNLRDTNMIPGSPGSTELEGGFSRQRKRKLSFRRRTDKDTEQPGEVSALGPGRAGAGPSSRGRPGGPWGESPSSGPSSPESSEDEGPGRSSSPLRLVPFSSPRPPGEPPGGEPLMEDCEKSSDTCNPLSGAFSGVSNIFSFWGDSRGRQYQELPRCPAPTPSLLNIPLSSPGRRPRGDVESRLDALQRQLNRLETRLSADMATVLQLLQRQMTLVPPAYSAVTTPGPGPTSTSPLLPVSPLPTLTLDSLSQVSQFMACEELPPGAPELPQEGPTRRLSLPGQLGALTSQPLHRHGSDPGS

CC(=O)OC[C@]12C[C@H](OC(=O)CC(C)C)C(C)=C[C@H]1O[C@H]1[C@H](O)[C@@H](OC(C)=O)[C@@]2(C)[C@]12CO2
inactive: outcome [1]

O=C(O)c1ccc(NC(=O)N2C[C@H]3C[C@@H](C2)c2cccc(=O)n2C3)cc1
inactive: outcome [1]

N#Cc1ccc(CN2CC[C@@]3(CCCN(C(=O)Oc4ccccc4)C3)C2)cc1
28.4%: max response [14, 26]
active: Potency [5] 12.6 µM | Potency [11] 7.94 µM | Potency [13] 3.16 µM
inactive: Potency [2] > 20 µM | Potency [3] > 11.4 µM | outcome [4] | activity change, negative = inhibition [6] -16.4% | outcome [7] | Potency [8] > 46 µM | outcome [9] | Potency [10] | Potency [12] | activity change, negative = inhibition [14] 4.98% | outcome [1]
20.4%: max response [14, 25]

O=C(c1ccncc1)N1CCC2(CC1)CN(Cc1ccccc1)C2
-4.05%: max response [14, 26]
inactive: Potency [2] > 20 µM | Potency [3] > 11.4 µM | outcome [4] | Potency [5] | Potency [8] > 46 µM | outcome [9] | Potency [10] | Potency [12] | activity change, negative = inhibition [14] -1.45% | outcome [1]
active: Potency [13] 6.31 µM
-4.26%: max response [14, 25]

O=C(c1ccco1)N1CCC[C@@]2(CCN(Cc3ccncc3)C2)C1
6.21%: max response [14, 25]
active: Potency [5] 3.98 µM | Potency [15] 3.16 µM
inactive: Potency [2] > 20 µM | outcome [4] | activity change, negative = inhibition [6] -1.52% | outcome [7] | Potency [8] > 46 µM | outcome [9] | Potency [10] | Potency [12] | activity change, negative = inhibition [14] 3.05% | outcome [1]
9.36%: max response [14, 26]

O=C(O)[C@@H]1Cc2[nH]cnc2C(c2cccnc2)N1 (some centres undefined)
inactive: outcome [1]

CC[C@@H](CO)NC(=O)[C@H]1C=C2c3cccc4c3c(cn4C)C[C@H]2N(C)C1
22.3%: max response [14, 26]
inactive: Potency [10] | activity change, negative = inhibition [14] 2.02% | Potency [16] | outcome [17] | Potency [18] | Potency [19] | activation [20] -2.81% | outcome [21] | outcome [22] | outcome [23] | Potency [24] | outcome [1]
18.8%: max response [14, 25]

O=C(Nc1cccc(F)c1)N1CC2(CCN(C(=O)Oc3ccccc3)CC2)C1
active: Potency [5] 12.6 µM | Potency [12] 12.6 µM
-9.16%: max response [14, 25]
-1.47%: max response [14, 26]
inactive: Potency [2] > 20 µM | Potency [3] > 11.4 µM | outcome [4] | activity change, negative = inhibition [6] 16.5% | outcome [7] | Potency [8] > 46 µM | Potency [10] | Potency [11] | activity change, negative = inhibition [14] 5.68% | outcome [1]
